Data on 18 compounds can be found in PubChem BioAssay.

Unmarked numbers belong to inactive results. Activity calls are given as the source filed them.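 Rule for the calls, unless noted: active = compounds lowering colon cancer cell viability after pretreatment blocking the GSK3B kinase; inactive = the rest.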

Test [1] can be described thus: stimulators of insulin release from INS-1E, primary screen, cell-based, 5 mM glucose, NPC library (AID 1117329;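 active = compound raises insulin release from rat beta cells at 5 mM glucose, no numeric limit stated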; note: reference of the scale not given here). As to conditions: rat INS-1E insulin secretion, at 10 µM, active compounds read high.
Test [2] can be described thus: growth inhibition of GSK3B-pretreated HCT116 cells – cell-based, CellTiter-Glo, 0.2 to 20 µM (AID 1117336). The following applies: HCT116 viability after GSK3B inhibitor, at 20 µM, active compounds read high.
Test [3] can be described thus: inhibition of endothelial tube formation, primary screen, imaging, VEGF stimulated, CD31 staining, tube area, NPC library (AID 1117340;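 active = compound that reduces growth-factor-driven endothelial tube area in a mixed cell culture, no cutoff stated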). The following applies: VEGF-stimulated ADSC/ECFC co-culture, at 10 µM, active compounds read high.
A short description of test [4]: GLP1 release stimulators, primary, NCI-H716, NPC library (AID 1117341;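 active = compound raises GLP1 secretion from the human gut endocrine cells, with no numeric limit stated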; note: reference of the scale not given here). As to conditions: NCI-H716 cells, at 10 µM, active compounds read high.
Test [5] in a line: HCT116 colon cancer cell growth inhibition, primary screen, CellTiter-Glo luminescence, NPC library (AID 1117342;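 active = compounds that lower survival of HCT116 colon cancer cells in the luminescence readout, no numeric limit stated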). As to conditions: at 20 µM (top of the series). (In general: Cellular ATP, detected with luciferase, serves as a proxy for viable cell number.)
A short description of test [6]: reduced SW480 viability measured with CellTiter-Glo, NPC library, primary (AID 1117343;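 active = compounds that lower viability of the colon cancer cells in the luminescence readout, with no numeric limit stated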). As to conditions: CellTiter-Glo luminescence; at 20 µM (top of the series).
The nature of test [7]: NPC library primary testing for decreased DLD-1 cell viability via CellTiter-Glo (AID 1117346;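 active = compounds that lower survival of DLD-1 colon cancer cells in the luminescence readout, no cutoff given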). The following applies: DLD-1 viability, CellTiter-Glo luminescence; at 20 µM (top of the series).

On to `O=C1CCc2ccc(OCCCCN3CCN(c4cccc(Cl)c4Cl)CC3)cc2N1`, for which, in test [1], the insulin secretion stimulation is 3.7%. The viability decrease in test [2] was 95% (active). Moreover, in test [3], the tube area decrease was 3.8%. Moreover, the GLP1 secretion stimulation in test [4] is 10.2%. Also, the inhibition of viability in test [5] is 99.4% (active). The viability decrease (inhibition) was 112% (active) in test [6] and 89.5% (active) in test [7].

For `O=C(CCNNC(=O)c1ccncc1)NCc1ccccc1`, the insulin secretion stimulation in test [1] is -2.7%. Besides, the viability decrease in test [2] was 29.1%. In test [3], the tube area decrease is -20.5%. In addition, in test [4], the GLP1 secretion stimulation is 0.6%. Also, the inhibition of viability in test [5] is -8.3%. For the same compound, the viability decrease (inhibition) in test [6] was 81.2% (active); in test [7], 31.8%.

Consider `CC(C)c1nc(CN(C)C(=O)N[C@H](C(=O)N[C@@H](Cc2ccccc2)C[C@H](O)[C@H](Cc2ccccc2)NC(=O)OCc2cncs2)C(C)C)cs1`, for which the insulin secretion stimulation in test [1] was 0.2%. Besides, the viability decrease in test [2] is 33.5%. The tube area decrease in test [3] is -13.5%. Besides, the GLP1 secretion stimulation in test [4] was -0.8%. The inhibition of viability in test [5] was 67.7% (active). The viability decrease (inhibition) is 4.9% in test [6] and 19.4% in test [7].

Turning to `Cc1cn[nH]c1`, in test [1], the insulin secretion stimulation is 0.4%. In test [2], the viability decrease was 20.3%. Moreover, in test [3], the tube area decrease was 4.6%. For the same compound, the GLP1 secretion stimulation in test [4] is 1.6%. In addition, the inhibition of viability in test [5] is 0.47%. The viability decrease (inhibition) was 19.8% in test [6] and 2% in test [7].

Consider `COc1ccc(CC2c3cc(OC)c(OC)cc3CC[N+]2(C)CCC(=O)OCCCCCOC(=O)CC[N+]2(C)CCc3cc(OC)c(OC)cc3C2Cc2ccc(OC)c(OC)c2)cc1OC` (stereo unspecified), for which the insulin secretion stimulation in test [1] is 13.1%. Also, the viability decrease in test [2] was 65.7% (active). For the same compound, in test [3], the tube area decrease was 44.4% (active). The GLP1 secretion stimulation in test [4] is -3%. In addition, the inhibition of viability in test [5] is 6.9%. Further, the figures for the viability decrease (inhibition) in test [6] and in test [7] were 81.7% (active) and 51.9% (active), respectively.

Take `COC1=C(OC)C(=O)C(CCCCCCCCCCO)=C(C)C1=O`: in test [1], the insulin secretion stimulation is 2.2%. Besides, the viability decrease in test [2] was 118% (active). Further, the tube area decrease in test [3] is 66.9% (active). Moreover, in test [4], the GLP1 secretion stimulation is 2.2%. In addition, the inhibition of viability in test [5] is 94.2% (active). In addition, the viability decrease (inhibition) in test [6] is 120% (active); in test [7] it was 82.7% (active).

As to `Cc1ccc(NC(=O)c2ccc(CN3CCN(C)CC3)cc2)cc1Nc1nccc(-c2cccnc2)n1`, the insulin secretion stimulation in test [1] was -3.1%. Also, in test [2], the viability decrease was 94.3% (active). For the same compound, in test [3], the tube area decrease is -31%. The GLP1 secretion stimulation in test [4] is 13.7%. For the same compound, in test [5], the inhibition of viability is 98% (active). In addition, the viability decrease (inhibition) in test [6] is 97.6% (active); in test [7], 88.8% (active).

`Nc1[nH]c(=O)ncc1F`: in test [1], the insulin secretion stimulation is -1.8%. Further, the viability decrease in test [2] was -5.1%. In addition, the tube area decrease in test [3] is -15.9%. Moreover, the GLP1 secretion stimulation in test [4] was 2.3%. In test [5], the inhibition of viability is -15.1%. For the same compound, the viability decrease (inhibition) is -13.1% in test [6] and -0.9% in test [7].

Regarding `COc1ccc(CN2CCN(C(c3ccc(F)cc3)c3ccc(F)cc3)CC2)c(OC)c1OC`, the insulin secretion stimulation in test [1] was 1.6%. For the same compound, the viability decrease in test [2] was 108% (active). Besides, the tube area decrease in test [3] is -1.5%. Also, the GLP1 secretion stimulation in test [4] is 2.3%. In test [5], the inhibition of viability is 110% (active). Also, the values for the viability decrease (inhibition) in test [6] and in test [7] were 133% (active) and 101% (active), respectively.

`COc1cc(C(=O)OCCCN2CCCN(CCCOC(=O)c3cc(OC)c(OC)c(OC)c3)CC2)cc(OC)c1OC`: in test [1], the insulin secretion stimulation is 79.2% (active). The viability decrease in test [2] was 38.2%. The tube area decrease in test [3] was 4.6%. Besides, in test [4], the GLP1 secretion stimulation was 7.5%. Further, the inhibition of viability in test [5] is 77.6% (active). Also, the viability decrease (inhibition) in test [6] is 92.3% (active); in test [7], 24%.

Turning to `CCCc1nc(C)c2c(=O)[nH]c(-c3cc(S(=O)(=O)N4CCN(CC)CC4)ccc3OCC)nn12`, the insulin secretion stimulation in test [1] was -0.4%. Further, in test [2], the viability decrease is -11.4%. The tube area decrease in test [3] was -2.1%. For the same compound, the GLP1 secretion stimulation in test [4] is 0.1%. Moreover, the inhibition of viability in test [5] was 23.1%. In addition, the figures for the viability decrease (inhibition) in test [6] and in test [7] were 14.2% and -13.5%, respectively.

As for `CC1CCN(CCCC(=O)c2ccc(F)cc2)CC1`, the insulin secretion stimulation in test [1] was 8.9%. Also, the viability decrease in test [2] is 5.7%. The tube area decrease in test [3] was 10.4%. The GLP1 secretion stimulation in test [4] was -0.3%. In test [5], the inhibition of viability was 45.7%. The viability decrease (inhibition) in test [6] was 23.2%; in test [7] it was 37.1%.

In the case of `COc1ccc(C(=O)NCc2ccc(OCCN(C)C)cc2)cc1OC`, the insulin secretion stimulation in test [1] was 0.75%. Also, the viability decrease in test [2] was -2.9%. In addition, the tube area decrease in test [3] was 4.2%. Further, the GLP1 secretion stimulation in test [4] was -0.4%. For the same compound, in test [5], the inhibition of viability is 7%. The viability decrease (inhibition) was -4.6% in test [6] and -7.9% in test [7].

As to `CC(C(=O)O)c1ccc(CC2CCCC2=O)cc1` (stereo unspecified), the insulin secretion stimulation in test [1] was -1.3%. Moreover, the viability decrease in test [2] was 9.37%. Moreover, in test [3], the tube area decrease was -7.8%. Besides, the GLP1 secretion stimulation in test [4] is 0.4%. The inhibition of viability in test [5] was 10.8%. Moreover, the viability decrease (inhibition) in test [6] is 37.6%; in test [7], 5.13%.

As to `OCc1cc(C(O)CNCCCCCCOCCCCc2ccccc2)ccc1O` (stereo unspecified), the insulin secretion stimulation in test [1] is 0.4%. For the same compound, the viability decrease in test [2] is -73.1%. In addition, the tube area decrease in test [3] was 27.2%. For the same compound, the GLP1 secretion stimulation in test [4] was -0.4%. The inhibition of viability in test [5] is 44.6%. Further, the viability decrease (inhibition) is 46.4% in test [6] and 37.8% in test [7].

As to `Nc1nc2c(ncn2COC(CO)CO)c(=O)[nH]1`, in test [1], the insulin secretion stimulation is 0%. The viability decrease in test [2] was -10.4%. For the same compound, the tube area decrease in test [3] is -6.4%. Also, the GLP1 secretion stimulation in test [4] was -2%. In addition, the inhibition of viability in test [5] is 4.7%. The viability decrease (inhibition) was -10.2% in test [6] and -8.6% in test [7].

As for `CCCN[C@H]1CCc2nc(N)sc2C1`, in test [1], the insulin secretion stimulation is -3.1%. Moreover, the viability decrease in test [2] is 7.2%. Also, the tube area decrease in test [3] is -9.5%. In test [4], the GLP1 secretion stimulation was 2.6%. Moreover, the inhibition of viability in test [5] was 5.4%. Besides, the figures for the viability decrease (inhibition) in test [6] and in test [7] were 51.7% (active) and 38.1%, respectively.

With `CC(Oc1c(Cl)cccc1Cl)C1=NCCN1` (stereo unspecified), in test [1], the insulin secretion stimulation is 2.3%. In addition, the viability decrease in test [2] was -16.2%. Also, the tube area decrease in test [3] is -28.5%. Moreover, the GLP1 secretion stimulation in test [4] is -2.9%. Besides, the inhibition of viability in test [5] is 31.3%. In addition, the viability decrease (inhibition) in test [6] is 12.5%; in test [7], 61.6% (active).
